Among the data in ChEMBL document CHEMBL1961873, “Compounds: GSK PKIS; Assays: Nanosyn kinase panel” (2012) are inhibition values, retold here.

The structures appear in SMILES notation.

Assay [1] addresses T1, Serine/threonine-protein kinase Nek9 (Homo sapiens) (UniProt Q8TD19).
T1 sequence (whole entry): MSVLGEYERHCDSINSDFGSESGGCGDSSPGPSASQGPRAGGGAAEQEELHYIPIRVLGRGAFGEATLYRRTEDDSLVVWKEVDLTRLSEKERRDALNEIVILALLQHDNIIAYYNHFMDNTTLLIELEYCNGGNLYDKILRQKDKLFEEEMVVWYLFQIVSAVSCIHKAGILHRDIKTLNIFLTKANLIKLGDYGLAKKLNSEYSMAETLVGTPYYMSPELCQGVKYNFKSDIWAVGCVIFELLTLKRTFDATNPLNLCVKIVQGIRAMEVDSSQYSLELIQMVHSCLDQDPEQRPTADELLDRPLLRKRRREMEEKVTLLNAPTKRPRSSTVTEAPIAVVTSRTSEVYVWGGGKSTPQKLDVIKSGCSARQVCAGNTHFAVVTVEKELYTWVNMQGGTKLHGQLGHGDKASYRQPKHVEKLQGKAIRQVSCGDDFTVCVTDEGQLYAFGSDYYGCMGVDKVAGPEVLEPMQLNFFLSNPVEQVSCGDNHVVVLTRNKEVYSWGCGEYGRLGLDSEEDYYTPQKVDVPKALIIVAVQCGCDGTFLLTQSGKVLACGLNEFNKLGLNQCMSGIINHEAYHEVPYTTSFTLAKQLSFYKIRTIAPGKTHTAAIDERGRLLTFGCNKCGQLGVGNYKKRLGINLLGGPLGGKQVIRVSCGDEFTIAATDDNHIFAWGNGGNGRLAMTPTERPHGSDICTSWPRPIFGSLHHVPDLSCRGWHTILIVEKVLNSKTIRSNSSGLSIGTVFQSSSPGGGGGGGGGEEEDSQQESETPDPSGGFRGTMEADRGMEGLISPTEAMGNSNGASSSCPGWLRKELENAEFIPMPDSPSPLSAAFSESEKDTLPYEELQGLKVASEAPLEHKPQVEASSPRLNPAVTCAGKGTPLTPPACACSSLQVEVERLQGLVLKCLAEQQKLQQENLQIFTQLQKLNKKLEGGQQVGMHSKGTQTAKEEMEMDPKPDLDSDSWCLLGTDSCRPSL
To be noted: at 1 µM.

In assay [2] the target is Serine/threonine-protein kinase PLK1 (Homo sapiens) (UniProt P53350). To be noted: at 0.1 µM.
Assay [3] shares this target. The note with it: at 1 µM.
The target of assay [4] is T2, Dual specificity protein kinase TTK (Homo sapiens) (UniProt P33981).
T2 sequence (whole entry): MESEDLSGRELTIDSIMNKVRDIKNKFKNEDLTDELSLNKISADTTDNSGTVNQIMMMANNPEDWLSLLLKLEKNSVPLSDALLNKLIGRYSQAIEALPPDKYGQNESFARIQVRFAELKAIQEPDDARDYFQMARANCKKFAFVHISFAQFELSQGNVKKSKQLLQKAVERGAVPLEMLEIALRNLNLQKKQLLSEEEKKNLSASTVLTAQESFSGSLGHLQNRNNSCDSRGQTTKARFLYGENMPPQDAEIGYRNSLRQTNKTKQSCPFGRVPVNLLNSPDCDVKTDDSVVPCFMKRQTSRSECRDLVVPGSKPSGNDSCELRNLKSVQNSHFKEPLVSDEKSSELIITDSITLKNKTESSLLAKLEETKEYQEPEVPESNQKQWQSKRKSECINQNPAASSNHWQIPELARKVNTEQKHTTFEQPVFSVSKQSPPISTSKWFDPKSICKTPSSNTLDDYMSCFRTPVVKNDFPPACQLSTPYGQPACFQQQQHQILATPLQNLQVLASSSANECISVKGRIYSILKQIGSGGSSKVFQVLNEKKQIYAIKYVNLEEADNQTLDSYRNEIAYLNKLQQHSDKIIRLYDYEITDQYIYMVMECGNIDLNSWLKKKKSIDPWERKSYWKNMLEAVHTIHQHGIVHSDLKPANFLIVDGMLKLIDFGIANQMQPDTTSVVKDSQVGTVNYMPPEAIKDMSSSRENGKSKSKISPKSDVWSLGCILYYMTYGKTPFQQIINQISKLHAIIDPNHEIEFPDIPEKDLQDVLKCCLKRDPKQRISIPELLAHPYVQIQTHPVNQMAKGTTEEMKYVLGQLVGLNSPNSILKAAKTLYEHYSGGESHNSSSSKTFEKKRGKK
To be noted: at 0.1 µM.

The test system of assay [5] is T3, Receptor-type tyrosine-protein kinase FLT3 (Homo sapiens), P36888 [D835Y].
T3 sequence (whole entry): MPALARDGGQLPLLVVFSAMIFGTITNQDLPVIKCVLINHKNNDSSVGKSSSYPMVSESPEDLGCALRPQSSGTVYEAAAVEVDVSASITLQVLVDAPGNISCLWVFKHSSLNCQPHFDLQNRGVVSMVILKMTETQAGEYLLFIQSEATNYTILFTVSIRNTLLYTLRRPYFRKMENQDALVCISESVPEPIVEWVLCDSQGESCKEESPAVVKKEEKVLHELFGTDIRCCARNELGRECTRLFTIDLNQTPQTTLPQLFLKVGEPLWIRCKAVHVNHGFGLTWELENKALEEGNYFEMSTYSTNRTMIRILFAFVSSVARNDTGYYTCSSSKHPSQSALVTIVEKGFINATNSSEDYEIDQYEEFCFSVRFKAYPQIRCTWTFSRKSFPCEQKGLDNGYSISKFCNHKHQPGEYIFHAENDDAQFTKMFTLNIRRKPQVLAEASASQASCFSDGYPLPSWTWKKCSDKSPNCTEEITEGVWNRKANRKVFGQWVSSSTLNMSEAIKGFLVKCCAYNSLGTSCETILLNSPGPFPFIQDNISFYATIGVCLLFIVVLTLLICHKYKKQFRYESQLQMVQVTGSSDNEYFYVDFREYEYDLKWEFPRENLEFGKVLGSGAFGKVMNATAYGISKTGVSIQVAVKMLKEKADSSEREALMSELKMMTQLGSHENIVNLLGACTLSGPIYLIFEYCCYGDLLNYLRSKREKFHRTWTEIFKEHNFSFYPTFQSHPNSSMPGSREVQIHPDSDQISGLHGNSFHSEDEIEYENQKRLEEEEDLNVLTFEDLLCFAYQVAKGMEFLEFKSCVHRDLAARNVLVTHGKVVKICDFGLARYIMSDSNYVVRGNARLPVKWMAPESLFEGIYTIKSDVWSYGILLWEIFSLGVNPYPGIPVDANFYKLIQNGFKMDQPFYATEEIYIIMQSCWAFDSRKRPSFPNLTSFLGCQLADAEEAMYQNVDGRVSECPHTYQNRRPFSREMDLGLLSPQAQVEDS
To be noted: at 1 µM.

For assay [6], the target named is Vascular endothelial growth factor receptor 3 (Homo sapiens) (UniProt P35916). The note with it: at 0.1 µM.
Assay [7] has the same target. The note with it: at 1 µM.
Assay [8] deals with Macrophage colony-stimulating factor 1 receptor (Homo sapiens) (UniProt P07333). To be noted: at 0.1 µM.
For assay [9] the target is unchanged. To be noted: at 1 µM.
The target in assay [10] is Tyrosine-protein kinase Fyn (Homo sapiens) (UniProt P06241). To be noted: at 0.1 µM.
Tyrosine-protein kinase Fyn (Homo sapiens), sequence (P06241 2-537 limits assumed): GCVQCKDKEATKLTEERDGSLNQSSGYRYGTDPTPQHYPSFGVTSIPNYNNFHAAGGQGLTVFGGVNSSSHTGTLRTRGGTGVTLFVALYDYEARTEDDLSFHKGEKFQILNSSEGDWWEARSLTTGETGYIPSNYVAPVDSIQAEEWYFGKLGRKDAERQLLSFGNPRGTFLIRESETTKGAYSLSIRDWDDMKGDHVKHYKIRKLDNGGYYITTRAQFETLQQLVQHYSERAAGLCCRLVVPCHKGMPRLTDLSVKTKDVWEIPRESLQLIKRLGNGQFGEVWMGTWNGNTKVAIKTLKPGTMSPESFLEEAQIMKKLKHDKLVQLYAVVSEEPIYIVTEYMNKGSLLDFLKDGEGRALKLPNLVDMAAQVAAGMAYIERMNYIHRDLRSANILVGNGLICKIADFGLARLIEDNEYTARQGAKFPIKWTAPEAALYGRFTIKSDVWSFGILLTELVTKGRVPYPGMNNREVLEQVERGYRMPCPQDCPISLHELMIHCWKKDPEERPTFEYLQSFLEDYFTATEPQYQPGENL

Macrophage colony-stimulating factor 1 receptor (Homo sapiens), sequence (P07333 whole entry): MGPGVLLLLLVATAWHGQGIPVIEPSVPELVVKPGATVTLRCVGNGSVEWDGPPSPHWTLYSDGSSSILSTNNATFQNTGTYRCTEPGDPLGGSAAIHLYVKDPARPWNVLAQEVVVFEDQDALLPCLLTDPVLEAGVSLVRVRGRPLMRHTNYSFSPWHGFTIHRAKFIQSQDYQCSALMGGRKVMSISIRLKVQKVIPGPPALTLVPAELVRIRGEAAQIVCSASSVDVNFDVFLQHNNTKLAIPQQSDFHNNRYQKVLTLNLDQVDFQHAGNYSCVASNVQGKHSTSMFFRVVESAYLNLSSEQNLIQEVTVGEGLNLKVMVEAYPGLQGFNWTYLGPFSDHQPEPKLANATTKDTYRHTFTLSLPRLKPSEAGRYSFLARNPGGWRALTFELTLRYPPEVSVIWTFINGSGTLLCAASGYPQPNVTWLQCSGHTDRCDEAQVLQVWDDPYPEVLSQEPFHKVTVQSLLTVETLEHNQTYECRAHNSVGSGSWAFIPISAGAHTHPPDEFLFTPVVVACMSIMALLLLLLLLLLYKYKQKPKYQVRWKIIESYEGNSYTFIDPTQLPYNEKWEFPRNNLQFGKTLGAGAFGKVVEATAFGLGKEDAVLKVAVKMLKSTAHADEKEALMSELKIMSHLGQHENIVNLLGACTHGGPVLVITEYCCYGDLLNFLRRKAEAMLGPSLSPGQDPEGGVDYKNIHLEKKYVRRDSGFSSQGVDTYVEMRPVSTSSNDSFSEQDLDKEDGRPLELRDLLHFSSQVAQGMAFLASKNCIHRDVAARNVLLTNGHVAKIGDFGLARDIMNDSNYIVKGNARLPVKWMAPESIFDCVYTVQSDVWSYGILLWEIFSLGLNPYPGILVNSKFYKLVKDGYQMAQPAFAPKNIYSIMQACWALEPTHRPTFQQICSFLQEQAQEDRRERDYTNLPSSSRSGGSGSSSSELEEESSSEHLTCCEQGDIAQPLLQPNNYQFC
Serine/threonine-protein kinase PLK1 (Homo sapiens), sequence (P53350 whole entry): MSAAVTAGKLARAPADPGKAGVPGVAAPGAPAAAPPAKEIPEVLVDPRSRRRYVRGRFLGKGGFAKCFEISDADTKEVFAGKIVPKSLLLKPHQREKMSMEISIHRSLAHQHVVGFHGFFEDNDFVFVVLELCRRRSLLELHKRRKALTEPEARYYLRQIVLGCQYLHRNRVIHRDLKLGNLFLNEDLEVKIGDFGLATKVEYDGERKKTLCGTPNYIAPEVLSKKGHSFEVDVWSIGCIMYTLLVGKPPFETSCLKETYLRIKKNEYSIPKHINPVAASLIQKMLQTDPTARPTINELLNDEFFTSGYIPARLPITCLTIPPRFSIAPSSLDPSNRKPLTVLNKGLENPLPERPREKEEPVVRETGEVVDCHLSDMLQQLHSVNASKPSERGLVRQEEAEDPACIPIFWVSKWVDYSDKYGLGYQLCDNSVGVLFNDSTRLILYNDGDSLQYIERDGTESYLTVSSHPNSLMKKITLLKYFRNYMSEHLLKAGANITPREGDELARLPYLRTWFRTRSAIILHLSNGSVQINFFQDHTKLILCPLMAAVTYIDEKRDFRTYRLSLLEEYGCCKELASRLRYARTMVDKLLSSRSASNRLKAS
Vascular endothelial growth factor receptor 3 (Homo sapiens), sequence (P35916 whole entry): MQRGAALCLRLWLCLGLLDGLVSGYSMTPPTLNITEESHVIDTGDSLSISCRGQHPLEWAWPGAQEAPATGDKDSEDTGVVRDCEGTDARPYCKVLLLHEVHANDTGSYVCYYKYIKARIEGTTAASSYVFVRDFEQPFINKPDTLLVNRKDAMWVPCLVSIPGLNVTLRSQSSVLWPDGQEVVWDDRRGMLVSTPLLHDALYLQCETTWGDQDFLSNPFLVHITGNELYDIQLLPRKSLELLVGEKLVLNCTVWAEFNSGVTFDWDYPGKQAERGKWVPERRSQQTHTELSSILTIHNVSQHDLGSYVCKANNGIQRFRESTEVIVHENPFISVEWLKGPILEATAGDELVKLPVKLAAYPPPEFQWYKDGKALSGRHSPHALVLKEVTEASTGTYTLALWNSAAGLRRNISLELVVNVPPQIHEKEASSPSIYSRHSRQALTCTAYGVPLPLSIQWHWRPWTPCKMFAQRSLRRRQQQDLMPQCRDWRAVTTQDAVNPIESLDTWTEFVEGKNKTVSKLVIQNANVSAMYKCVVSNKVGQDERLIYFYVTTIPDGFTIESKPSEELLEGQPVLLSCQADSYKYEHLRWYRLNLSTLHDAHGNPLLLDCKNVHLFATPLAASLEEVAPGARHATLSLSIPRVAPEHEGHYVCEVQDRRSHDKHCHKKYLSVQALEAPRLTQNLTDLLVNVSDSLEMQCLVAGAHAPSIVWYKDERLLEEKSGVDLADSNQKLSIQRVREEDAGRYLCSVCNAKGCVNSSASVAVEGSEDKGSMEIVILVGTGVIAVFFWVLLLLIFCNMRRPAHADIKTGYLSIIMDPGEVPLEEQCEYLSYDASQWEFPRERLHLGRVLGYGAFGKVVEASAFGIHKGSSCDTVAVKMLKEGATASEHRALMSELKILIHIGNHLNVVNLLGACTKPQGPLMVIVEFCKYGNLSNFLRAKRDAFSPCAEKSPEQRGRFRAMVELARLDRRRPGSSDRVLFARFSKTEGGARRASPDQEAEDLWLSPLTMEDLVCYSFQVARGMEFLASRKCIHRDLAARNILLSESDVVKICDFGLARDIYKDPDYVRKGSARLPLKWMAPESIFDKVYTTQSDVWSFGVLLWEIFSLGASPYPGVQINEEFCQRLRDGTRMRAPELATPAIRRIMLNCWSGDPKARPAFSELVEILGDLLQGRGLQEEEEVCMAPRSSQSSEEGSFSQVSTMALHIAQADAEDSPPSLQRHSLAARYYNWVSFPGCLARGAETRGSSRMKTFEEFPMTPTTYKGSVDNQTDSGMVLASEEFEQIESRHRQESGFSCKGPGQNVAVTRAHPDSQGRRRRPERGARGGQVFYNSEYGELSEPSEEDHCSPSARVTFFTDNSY

On to `Cn1c(-c2nonc2N)nc2cnccc21`, for which the inhibition – broadly, the relative decrease from the control value, in per cent – in assay [1] was determined as 10.4%; in assay [2] it was 4.28%; in [3] it was 5.16%; in assay [4], 5.36%; in assay [5], 6.27%; in assay [6], 2.31%. The inhibition in assay [7] is -0.12%; in [8], -0.13%; in assay [9] it was 4.58%; in assay [10], 1.61%.
In the case of `Cc1c2ccc(N(C)c3ccnc(Nc4cccc(S(N)(=O)=O)c4)n3)cc2nn1C`, the inhibition turned out to be 6.19% in assay [1]; 3.29% in assay [2]; 3.99% in assay [3]; 8.91% in assay [4]; 13.8% in assay [5]; 58.8% in assay [6]. Besides, the inhibition was 93.8% in assay [7], 78.4% in assay [8], 91.7% in assay [9] and 13.8% in [10].
As to `CS(=O)(=O)CCNCc1ccc(-c2ccc3ncnc(Nc4ccc(OCc5ccccc5)cc4)c3c2)o1`, the inhibition in [1] was 15.5%; in [2], 3.64%; in [3] it was 3.52%; in assay [4] it was 5.7%; in assay [5], -0.67%; in assay [6], -0.25%. Also, the inhibition in [7] was 4.64%; in assay [8], 1.81%; in assay [9], 6.19%; in assay [10], 1.87%.
Regarding `CN(c1ccc(NC(=O)NCCN2CCOCC2)cc1)c1ccnc(Nc2ccc(CS(C)(=O)=O)cc2)n1`, the inhibition in [1] came out at 4.91%; in assay [2] it was 0.46%; in [3], 1.42%; in assay [4] it was 6.2%; in assay [5], 19.9%; in assay [6], 4.1%. In addition, the inhibition in [7] was found to be 20.6%; in [8], 79.7%; in assay [9], 97%; in [10] it was 0.52%.
On to `CS(=O)(=O)Nc1ccc(-c2cc(-c3ccccc3)cc(C(N)=O)c2N)cc1`, for which the inhibition in assay [1] is 1.82%; in assay [2] it was 0.78%; in [3] it was 3.05%; in assay [4], 3.79%; in assay [5], -1.74%; in assay [6] it was 11.7%. Moreover, the inhibition was determined as 14.7% in assay [7], 1.42% in assay [8], 9.05% in [9] and 1.39% in assay [10].
Take `CCCNc1cccc(-n2ncc3c(N/N=C/c4ccncc4)ncnc32)c1`: the inhibition in assay [1] is 0.45%; in [2], -0.12%; in assay [3] it was 0.93%; in assay [4], 4%; in assay [5], 31.9%; in assay [6], 11.3%. Further, the inhibition in assay [7] turned out to be 40.7%; in assay [8] it was 3.81%; in [9], 17.6%; in assay [10] it was 8.6%.
As for `Cc1nnc(-c2cccc(-c3ccc(C(=O)NCC4CC4)cc3)c2)o1`, the inhibition in [1] was 7.69%; in assay [2], 4.37%; in [3], 3.89%; in [4], 9.53%; in assay [5] it was 0.86%; in [6], 4.47%. Further, the inhibition in assay [7] is -1.03%; in assay [8], 2.5%; in assay [9], 1.96%; in assay [10], 1.1%.
On to `O=C(O[C@H]1CN[C@H](C#Cc2cc3ncnc(Nc4ccc(OCc5cccc(F)c5)c(Cl)c4)c3s2)C1)N1CCOCC1`, for which the inhibition in [1] is 13.5%; in [2], 3.78%; in assay [3], 4.55%; in assay [4], 12.4%; in assay [5], -1.26%; in assay [6], 6.24%. The inhibition in assay [7] worked out at 3.14%; in [8] it was 1.07%; in assay [9], 1.72%; in assay [10], 3.75%.
As for `CNC(=O)c1ncccc1Nc1nc(Nc2cc3c(cc2OC)CCCN3C(=O)CN(C)C)nc2[nH]ccc12`, the inhibition in assay [1] is 8.8%; in assay [2], 79.8%; in [3], 92.8%; in assay [4], 12.8%; in assay [5], 2.75%; in assay [6] it was 2.84%. The inhibition in [7] came to 2.27%; in assay [8] it was 7.05%; in assay [9] it was 3.9%; in assay [10] it was 1.75%.
`COc1ccccc1-c1cc(/C=C2\C(=O)Nc3ncc(Br)cc32)cc(Br)c1O`: the inhibition turned out to be 3.53% in [1]; 4.19% in assay [2]; 9.04% in [3]; 12.7% in [4]; 4.73% in assay [5]; 1.8% in [6]. For the same compound, the inhibition is 4.28% in [7], 3.88% in assay [8], 7.16% in assay [9] and 5.35% in [10].
As to `NS(=O)(=O)c1cccc(N/C=C2\C(=O)Nc3ccccc32)c1`, the inhibition is 4.34% in assay [1]; 3.78% in assay [2]; 4.79% in assay [3]; 9.01% in [4]; 25.9% in assay [5]; 1.98% in assay [6]. Further, the inhibition in [7] came to 14.8%; in assay [8], 5.41%; in assay [9] it was 25.1%; in assay [10] it was 2.53%.
Regarding `N#Cc1ccc2c(-c3ccnc(NC4CC4)n3)c(-c3ccc(F)cc3)nn2c1`, the inhibition is 4.02% in assay [1]; 2.66% in assay [2]; 0.98% in assay [3]; 2.64% in assay [4]; 4.7% in assay [5]; -1.37% in assay [6]. Moreover, the inhibition is 4.18% in [7], -2.75% in assay [8], 4.65% in [9] and -0.41% in assay [10].
On to `NC(=O)c1ccc2c(-c3ccnc(NCCCO)n3)c(-c3ccc(F)cc3)nn2c1`, for which the inhibition in assay [1] is 5.15%; in [2], 3.87%; in [3] it was 4.03%; in assay [4], 14%; in assay [5], -0.97%; in assay [6], 2.83%. Besides, the inhibition in [7] is 1.06%; in assay [8], 5.2%; in assay [9], 8.64%; in assay [10] it was 2.14%.
As for `COc1cccc(-n2ncc3c(N/N=C/c4ccc(C(=O)NCCN(C)C)cc4)ncnc32)c1`, the inhibition in [1] is 1.36%; in assay [2], 1.5%; in assay [3], 2.1%; in assay [4], 3.48%; in [5], 76%; in [6] it was 12.1%. The inhibition in assay [7] worked out at 53.5%; in assay [8], 6.78%; in assay [9], 37.8%; in assay [10], 48.6%.
For the compound `COc1cc(N2CCN(C(C)C)CC2)ccc1Nc1nc(Nc2cccc3ncccc23)c2cc[nH]c2n1`, the inhibition is -1.45% in assay [1]; -0.26% in [2]; 0.8% in assay [3]; 52.1% in assay [4]; 1.87% in assay [5]; 0.19% in assay [6]. Besides, the inhibition in assay [7] was determined as 0.22%; in [8] it was 1.9%; in assay [9], 3.33%; in assay [10], 2.06%.
As to `CCS(=O)(=O)c1ccc(OC)c(Nc2ncc(-c3cccc(C(C)=O)c3)o2)c1`, the inhibition in assay [1] worked out at 3.45%; in assay [2], 2.42%; in [3], 2.98%; in assay [4], 5.81%; in assay [5], 87.2%; in [6], 10.7%. Further, the inhibition in assay [7] was 47.3%; in [8] it was 10.2%; in [9], 34.7%; in assay [10] it was 26.4%.
